This note sets out measurements from PubChem BioAssay (NCATS).

Experiment [1] concerns MKL-2. Put plainly: qHTS assay to identify novel small-molecules to repurpose for Merkel cell carcinoma treatment (AID 1296009). Also: nearly all actives have a fitted effect of over 60% in size. Also: potency is read from the fitted curve at half-maximal effect. The conditions noted are these: MCC and control cell lines, CellTiter-Glo viability, 72 h; series mostly up to 46 µM. The procedure, abridged: (§1)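 Cells were treated for 72 hr at 37 degree celsius with compounds in 8- or 11-point dose response. Viability was read by CellTiter-Glo luminescence, normalized to no-cell (cytotoxicity) and DMSO controls.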
(In general: In qHTS, concentration-response curves come from the screen itself.)

Experiment [2] has as its system NIH3T3. Described as above. To be noted: MCC and control cell lines, CellTiter-Glo viability, 72 h; at 44.8 µM (top of the series) unless noted. An outline of the steps: as §1
On the technique in general: In ATP-based viability assays light output follows the ATP content of the culture.

Experiment [3] concerns UISO. Described as above. To be noted: MCC and control cell lines, CellTiter-Glo viability, 72 h; series mostly up to 46 µM. The procedure, abridged:
as §1

Experiment [4] concerns C33A. Put plainly: Primary qHTS to identify gynecologic anti-cancer compounds using libraries of approved drugs and bioactive compounds (AID 1345084). Also: nearly all actives have a fitted effect of over 55% in size. Also: potency is read from the fitted curve at half-maximal effect. The conditions noted are these: Gynecologic cancer cell panel viability, ATPlite luminescence, 48 h; series mostly up to 57.5 µM. An outline of the steps:
(§2)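 Measured: luminescence after ATPlite addition (15 min, RT). Exposure: 48 h, 37 C, 5% CO2.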

Experiment [5] relates to CAOV3. The experiment is described as above. To be noted: Gynecologic cancer cell panel viability, ATPlite luminescence, 48 h; series mostly up to 57.5 µM. An outline of the steps:
as §2

Experiment [6] has as its system CASKI. The experiment is described as above. The conditions noted are these: Gynecologic cancer cell panel viability, ATPlite luminescence, 48 h; series mostly up to 57.5 µM. The procedure, abridged: as §2
Experiment [7] concerns Es-2. Described as above. The conditions noted are these: Gynecologic cancer cell panel viability, ATPlite luminescence, 48 h; series mostly up to 57.5 µM. The procedure, abridged: as §2
The subject of experiment [8] is HeLa. Described as above. To be noted: Gynecologic cancer cell panel viability, ATPlite luminescence, 48 h; series mostly up to 57.5 µM. An outline of the steps: as §2
For experiment [9], the system named is JEG-3. The description is as above. The conditions noted are these: Gynecologic cancer cell panel viability, ATPlite luminescence, 48 h; series mostly up to 57.5 µM. The procedure, abridged: as §2
Experiment [10] has as its system OV90. The experiment is described as above. To be noted: Gynecologic cancer cell panel viability, ATPlite luminescence, 48 h; series mostly up to 57.5 µM. An outline of the steps: as §2
Experiment [11] relates to PA-1. The description is as above. The conditions noted are these: Gynecologic cancer cell panel viability, ATPlite luminescence, 48 h; series mostly up to 57.5 µM. An outline of the steps: as §2
Experiment [12] deals with SKOV3. The description is as above. The conditions noted are these: Gynecologic cancer cell panel viability, ATPlite luminescence, 48 h; series mostly up to 57.5 µM. The procedure, abridged: as §2
For experiment [13], the system named is Tov-21-G. The experiment is described as above. The conditions noted are these: Gynecologic cancer cell panel viability, ATPlite luminescence, 48 h; series mostly up to 57.5 µM. An outline of the steps: as §2
Experiment [14] concerns Tov112D. The experiment is described as above. To be noted: Gynecologic cancer cell panel viability, ATPlite luminescence, 48 h; series mostly up to 57.5 µM. The procedure, abridged:
as §2

Experiment [15] can be described thus: Drug repurposing screens with cells derived from glioblastoma tumor samples (AID 1345199). Also: nearly all actives have a fitted effect of over 40% in size. Also: potency is read from the fitted curve at half-maximal effect. The conditions noted are these: GBM patient neurospheres viability, ATP luminescence, 48 h. An outline of the steps:
(§3)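 Four patient lines of CD133+ GBM neurospheres were screened at several concentrations; hits were retested in those lines plus three slower-growing GBM lines, using 48-hour treatment and ATP-based viability.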

The test system of experiment [16] is astro. Described as above. The conditions noted are these: viability, ATP luminescence, 48 h; series mostly up to 45.9 µM. An outline of the steps:
as §3

Experiment [17] in a line: qHTS assay to identify inhibitors of the type 1 interferon - major histocompatibility complex class I in skeletal muscle: Counter screen cell viability and HiBit confirmation (AID 1347412). Also: nearly all actives have a fitted effect of over 60% in size. The conditions noted are these: iHSKM muscle cells + IFN-b, HiBiT or CellTiter-Glo, 24 h; Viability; at 45.9 µM (top of the series). The procedure, abridged:
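Luminescence read-out: Nano-Glo HiBiT lytic signal from C-terminally HiBiT-tagged HLA-B in CRISPR-edited human myoblasts, plus CellTiter Glo ATP as viability counter screen. IFN-beta 4.0 ng/ml; 24 hrs treatment at 37 C, 5% CO2.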

Experiment [18] concerns MKL-1. The experiment in a line: qHTS assay to identify novel small-molecules to repurpose for Merkel cell carcinoma treatment (AID 1296009). Also: nearly all actives have a fitted effect of over 60% in size. Also: potency is read from the fitted curve at half-maximal effect. The conditions noted are these: MCC and control cell lines, CellTiter-Glo viability, 72 h; series mostly up to 46 µM. An outline of the steps: as §1
Experiment [19] concerns WaGa. Described as above. The conditions noted are these: MCC and control cell lines, CellTiter-Glo viability, 72 h; series mostly up to 46 µM. The procedure, abridged:
as §1

For experiment [20], the system named is Hek293T. The experiment in a line: Primary qHTS to identify gynecologic anti-cancer compounds using libraries of approved drugs and bioactive compounds (AID 1345084). Also: nearly all actives have a fitted effect of over 55% in size. Also: potency is read from the fitted curve at half-maximal effect. The conditions noted are these: Gynecologic cancer cell panel viability, ATPlite luminescence, 48 h, control line for the selectivity index; series mostly up to 57.5 µM. An outline of the steps:
as §2

[21] abbreviates: at 46.1 µM (top of the series), tumour line C.

Results filed as inconclusive are left out. Values without a mark were called inactive. Calls of active or inactive are those of the source. Calls follow the shape of the dose curve; as a rule, active = well fitted curve in the direction sought with a large enough effect; inconclusive = small, poorly fitted or top-dose-only effect, or another doubt; inactive = no such curve, though single readings can be large; an effect the other way counts as inactive or inconclusive.
% is scaled to controls: 0 for no effect and ±100 for the full control effect.

Consider `Oc1ccc(-c2nc(-c3ccc(F)cc3)c(-c3ccncc3)[nH]2)cc1`, for which the Potency in [1] is 20.9 µM (active). Further, the outcome in [2] was inactive. In addition, the Potency result in [3] is “inactive”.
Consider `COc1c2occc2cc2ccc(=O)oc12`, for which the Potency entry in experiment [4], in experiment [5], in experiment [6], in [7], in [8] and in experiment [9] was “inactive” each time. The Potency result in experiment [10], in experiment [11], in [12], in experiment [13], in experiment [14] and in experiment [16] was “inactive” each time. Besides, the activity, negative = cell killing in experiment [15] (at 45.9 µM (top of the series), tumour line B) was -22.6%; in [15] (at 45.9 µM (top of the series), tumour line D), -10.6%; in experiment [15] (setting [21]), -21.4%.
`CCCOc1ccc2nc(NC(=O)OC)[nH]c2c1`: the Potency result in [5] was “inactive”. In addition, the Potency in experiment [7] was 0.631 µM (active); in experiment [8], 0.282 µM (active); in [9], 1 µM (active); in experiment [11] it was 0.282 µM (active); in experiment [13] it was 0.316 µM (active); in experiment [14] it was 0.316 µM (active). The activity change, negative = inhibition in experiment [17] was -24.3%.
As for `NCCCCNCCCN`, the Potency in [1] is 8.33 µM (active). Moreover, in experiment [3], the Potency entry was “inactive”.
With `O=C1c2ccccc2-c2n[nH]c3cccc1c23`, the Potency was 3.32 µM (active) in experiment [18], 2.64 µM (active) in experiment [19], 12.6 µM (active) in experiment [15] (tumour line D) and 10 µM (active) in experiment [16]. For the same compound, in [15] (setting [21]), the activity, negative = cell killing is -13.2%.
With `CCCS(=O)c1ccc2nc(NC(=O)OC)[nH]c2c1` (configuration not stated), the Potency entry in [18], in [4], in experiment [5], in experiment [6], in experiment [7] and in experiment [9] was “inactive” each time. Besides, the Potency entry in experiment [10] was “inactive”. Moreover, the Potency was 14.1 µM (active) in [11] and 8.91 µM (active) in [14].
As to `CC(=O)O[C@H]1C(=O)[C@@]2(C)C([C@H](OC(=O)c3ccccc3)[C@]3(O)C[C@H](OC(=O)[C@H](O)[C@@H](NC(=O)c4ccccc4)c4ccccc4)C(C)=C1C3(C)C)[C@]1(OC(C)=O)CO[C@@H]1C[C@@H]2O` (some centres not stated), the Potency entry in experiment [18], in experiment [1], in [5], in experiment [20], in experiment [9] and in experiment [10] was “inactive” in each case. In addition, the results for the Potency in experiment [7] and in experiment [8] were 0.282 µM (active) and 0.0794 µM (active), respectively.
As for `Oc1ccc2ccccc2c1SSc1c(O)ccc2ccccc12`, the Potency in experiment [1] is 20.9 µM (active). The outcome in experiment [2] was inactive.
`C=C(c1ccc(C(=O)O)cc1)c1cc2c(cc1C)C(C)(C)CCC2(C)C`: the Potency entry in experiment [4], in experiment [5], in [6], in experiment [7], in [8] and in [20] was “inactive” throughout. Further, the Potency entry in experiment [9], in [10], in experiment [11], in experiment [12], in experiment [13] and in [14] was “inactive” in each case.
`CN1C(C(=O)Nc2ccccn2)=C(O)c2sccc2S1(=O)=O`: the Potency result in [4], in experiment [5], in experiment [6], in [7], in [8] and in [20] was “inactive” in each case. The Potency result in experiment [9], in [10], in experiment [11], in experiment [12], in experiment [13] and in [14] was “inactive” each time. Further, the Potency result in experiment [16] is “inactive”.
Take `CCc1nc(N)nc(N)c1-c1ccc(Cl)cc1`: the Potency entry in [18], in [1], in experiment [5], in experiment [9], in [12] and in experiment [16] was “inactive” in each case. Moreover, the Potency in experiment [19] is 11.9 µM (active); in [4], 5.01 µM (active); in [7], 4.47 µM (active); in experiment [8], 14.1 µM (active); in [20] it was 7.94 µM (active); in [10], 7.94 µM (active). The Potency in [11] was 7.94 µM (active); in [13] it was 3.16 µM (active); in experiment [14], 14.1 µM (active).
